In the library only some 5.4% were active in any assay of this set; here they are far more common.
beta cell repl: induces beta-cell replication in MIN6 cells. MIN6 cells proliferation, ATPlite luminescence, 48 h; cells starved in 0.2% serum; 100% = growth in 10% serum. proliferation, % at 10 µM. 0.29% of 330,000 active;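 active = compounds whose signal lies at least 3.5 SD above the mean of all wells on their plate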
ALR inh: blocks human ALR sulfhydryl oxidase activity. AID 485317. purified ALR, DTT oxidation, H2O2 HRP-luminol luminescence. inhibition, % (concentration not given with the values). 3.8% of 290,000 active;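 active = mean replicate inhibition above about 79%, with every replicate also reaching it, limit read from the data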
Target sequence (P55789 whole entry, looked up): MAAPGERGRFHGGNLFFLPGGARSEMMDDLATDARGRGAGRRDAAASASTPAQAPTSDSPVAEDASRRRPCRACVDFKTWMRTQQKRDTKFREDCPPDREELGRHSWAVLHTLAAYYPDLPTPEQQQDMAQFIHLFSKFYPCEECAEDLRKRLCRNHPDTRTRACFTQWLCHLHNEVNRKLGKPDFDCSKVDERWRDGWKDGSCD
SMARCA2 activ: SMARCA2 function activation, primary screen | MG213 cells, MMTV-luciferase reporter, dexamethasone, overnight | activation, % at 9.1 µM | 1% of 370,000 active; in the data active = activation above about 7.8%
Granule exo inh: lytic granule exocytosis inhibition. TALL-104 LAMP-1 surface exposure, flow cytometry; cells stimulated with thapsigargin and PMA. inhibition, % at 10 µM. 0.66% of 360,000 active;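 active = inhibition above about 55%, limit read from the data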
PfM18AAP inh: PfM18AAP enzyme inhibition; inhibition, % at 7.35 µM; 1.2% of 290,000 active; AID 1822; recombinant PfM18AAP, H-Glu-NHMec fluorogenic cleavage;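 active = inhibition above the campaign mean inhibition over all tested compounds plus 3 SD, cut at about 28% in these data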
GASC-1 inh: blocks human GASC-1 demethylase activity | Q9H3R0 | GST-JMJD2C(1-420) H3K9me3 demethylation, DELFIA europium | inhibition, % at 2.35 µM | 0.069% of 330,000 active;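 active = more than half of a compound's replicate wells show inhibition beyond 50%, single wells judged on their own value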;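 note: signal counts dimethyl H3K9 product captured on neutravidin plate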
Of the large screens only hits and unclear results are named; the others gave an inactive call.

Cc1ccc(Cn2c(=O)n(Cc3ccc(C(=O)NCC4COC4)cc3)c(=O)c3ccccc32)cc1	none (no result: beta cell repl, ALR inh, Granule exo inh, PfM18AAP inh, GASC-1 inh)
Nc1n[nH]c(=S)n1/N=C1/C(=O)Nc2ccccc21	PfM18AAP inh 31.7 (no result: beta cell repl, ALR inh, GASC-1 inh)
Cc1cccc(NC(=S)NNc2ncc(C(F)(F)F)cc2Cl)c1	none
O=C(CSc1nc(O)cc(=O)n1C1CCCC1)Nc1cccc(Cl)c1Cl	ALR inh 99
Cc1ccc(NC(=O)CSc2nc(C)cc(=O)[nH]2)c(C)c1	none (no result: beta cell repl, ALR inh, Granule exo inh, PfM18AAP inh, GASC-1 inh)
O=C(CSc1nnc(-c2ccccn2)n1-c1ccccc1)c1ccc(F)cc1	none (no result: beta cell repl, ALR inh, Granule exo inh, PfM18AAP inh, GASC-1 inh)
Cc1cccc(-n2c(C)cc(/C=C3/C(=N)N4C(c5ccccc5)=CSC4=NC3=O)c2C)c1	none
COc1ccc(N2CCN(CC(O)COCCOc3ccc(Br)cc3)CC2)cc1 (configuration not stated)	ALR inh 96.6
COC(=O)[C@]12C[C@H](CC(=O)NCc3cccs3)C(=O)N(Cc3cccc4ccccc34)C1=C[C@H](C(C)(C)C)O[C@@H]2C	none (no result: beta cell repl, ALR inh, Granule exo inh, PfM18AAP inh, GASC-1 inh)
Cn1cccc1C=NNC(=O)c1cc(-c2ccc(Cl)cc2)n[nH]1	none (no result: beta cell repl, ALR inh, Granule exo inh, PfM18AAP inh, GASC-1 inh)
N#Cc1c(NC(=O)CSc2n[nH]c(N)n2)oc(-c2ccccc2)c1-c1ccccc1	ALR inh 79.2
CC(C)(C)n1nc(C2CC2)cc1NC(=O)Nc1ccccc1	none (no result: beta cell repl, ALR inh, Granule exo inh, PfM18AAP inh, GASC-1 inh)
COc1ccc(C(CCOC(=O)Oc2ccccc2)c2cc(OC)c(OC)c(OC)c2)cc1 (configuration not stated)	none (no result: beta cell repl, ALR inh, Granule exo inh, PfM18AAP inh, GASC-1 inh)
Cc1cc(C)c(C2C(C#N)=C(N)Oc3n[nH]c(C)c32)cc1CN1CCCC1 (configuration not stated)	SMARCA2 activ 7.9
COC(=O)[C@]12C[C@H](CC(=O)N3CCCC3)C(=O)N(Cc3ccccc3)C1=C[C@H](COCc1ccccc1)O[C@@H]2C	none (no result: beta cell repl, ALR inh, Granule exo inh, PfM18AAP inh, GASC-1 inh)
Cc1sc(NC(=O)CCl)c(C(=O)c2ccccc2)c1C	ALR inh 98.9
CC(=O)N1CCN(c2nnc(-c3ccccc3)c3ccccc23)CC1	none
Cc1ccc(C2=NC(=O)/C(=C/c3cc(O)c(O)c(Br)c3)S2)cc1	PfM18AAP inh 48 (no result: ALR inh, GASC-1 inh)
O=C(N[C@H](C(=O)N1CCC[C@H]1C(=O)NCCc1ccccc1Cl)C1CCCCC1)c1cccs1	none (no result: beta cell repl, ALR inh, Granule exo inh, PfM18AAP inh, GASC-1 inh)
O=C(CCCOc1ccc(Cl)cc1Cl)n1nnc2ccccc21	none
O=C(N/N=C1/CC2C=CCC12)c1cccs1 (configuration not stated)	none (no result: ALR inh)
Cc1ccsc1C=Nc1ccc(O)cc1	ALR inh 96 (no result: SMARCA2 activ)
CCOc1ccccc1Nc1nnc(SCC(=O)NC(Cc2c[nH]c3ccccc23)C(=O)O)s1 (configuration not stated)	none
COC(=O)[C@]12C[C@H](CC(=O)N3CCN(C(=O)C4CC4)CC3)C(=O)N(Cc3ccc4c(c3)OCO4)C1=C[C@H](COCc1ccccc1)O[C@@H]2C	none (no result: beta cell repl, ALR inh, Granule exo inh, PfM18AAP inh, GASC-1 inh)
COc1ccc(-n2c(SCC(=O)Nc3ccc(C)cc3)nc(O)c(Cc3ccccc3)c2=O)cc1	ALR inh 98.3
COC(=O)[C@H](C(C)C)N1Cc2nnn(Cc3ccc(C)cc3)c2-c2cc(F)ccc2S1(=O)=O	none (no result: beta cell repl, ALR inh, Granule exo inh, PfM18AAP inh, GASC-1 inh)
C=CCn1c(OCc2ccccc2)n[nH]c1=S	ALR inh 96
O=C(Nc1c(-c2ccc(C(F)(F)F)cc2)nc2ncccn12)c1ccc(F)cc1	none (no result: beta cell repl, ALR inh, Granule exo inh, PfM18AAP inh, GASC-1 inh)
O=C(NC1CCc2ccccc21)c1cc(COc2ccc(F)cc2Cl)on1 (configuration not stated)	none (no result: ALR inh)
O=C(CC1CCCC1)N1CC[C@H]2[C@H](CCCN2Cc2ccccc2)C1	none (no result: beta cell repl, ALR inh, Granule exo inh, PfM18AAP inh, GASC-1 inh)
Cc1ccc(C(=O)NCC(=O)OC(C)C(=O)Nc2ccccc2[N+](=O)[O-])s1 (configuration not stated)	none (no result: PfM18AAP inh)
Cc1ccccc1CN1C(=O)c2ccccc2C1c1nnnn1-c1ccc2c(c1)OCCO2 (configuration not stated)	SMARCA2 activ 7.9 (no result: beta cell repl, ALR inh, PfM18AAP inh, GASC-1 inh)
O=C(Nc1ccc(CN2CCOCC2)cc1)c1cc2ccccn2n1	ALR inh 84.9
COc1cc(NC(=O)C2CCCN(S(=O)(=O)c3ccc(C)cc3)C2)cc(OC)c1 (configuration not stated)	none (no result: beta cell repl, ALR inh, Granule exo inh, PfM18AAP inh, GASC-1 inh)
CCOC(=O)CSc1n[nH]c(NC(=O)c2cccc(C)c2)n1	ALR inh 97
COc1ccc2nc(NNC(=O)COc3ccccc3)sc2c1	PfM18AAP inh 38
CCn1c(-c2ccc(C)cc2)n[nH]c1=S	none
Cc1cccnc1NC1CCCCC1	none

Screens (PubChem BioAssay)
